# Measurements from PubChem BioAssay (NCATS).
# Inconclusive results are not listed. Where a call stands in place of a potency, no number is given. Activity calls are given as the source filed them. Calls come from the whole dose curve; as a rule, active = well fitted inhibition curve with a large enough effect; inconclusive = small, poorly fitted or top-dose-only effect; inactive = flat fitted curve, though single readings scatter.
# Assay: qHTS to identify inhibitors of the type 1 interferon - major histocompatibility complex class I in skeletal muscle: primary screen against the NCATS Pharmaceutical Collection (AID 1347407);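 note: luminescence of HiBiT knocked into endogenous HLA-B as interferon-induced MHC class I level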
# In short: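 Cells were seeded with 4 ng/ml IFN-beta, incubated 1 h, then dosed with compounds over eight 1:5 steps up to 46 uM final. After 24 h at 37 C, HiBiT lytic reagent was added and luminescence read after 10 min lysis in the dark.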
row,Compound,Potency
1,CCCCCCCCCCCCSCCOCCO,inactive
2,CC(C)(Cc1c[nH]c2ccccc12)NCC(O)COc1ccccc1C#N (configuration not stated),inactive
3,CCOc1cc(OCC)c(C(=O)CCC(=O)O)cc1OCC,inactive
4,CCCCCCCCCCCCCCCCO,inactive
5,CC(=O)NC(=O)c1ccccc1O,inactive
6,OC[C@H]1O[C@@H](Oc2ccc(O)cc2)[C@H](O)[C@@H](O)[C@@H]1O,inactive
7,CNCCc1ccccn1,inactive
8,Cc1ccc(S(=O)(=O)NC(=O)NC2CCCC2)cc1,inactive
9,O=C(O)CCC(=O)Nc1ccc(S(=O)(=O)Nc2nccs2)cc1,inactive
10,COP(=O)(OC)OC(c1ccc(Cl)cc1)P(=O)(OC)OC (configuration not stated),inactive
11,CCNC(=O)NCc1cccc(Cl)c1,inactive
12,NS(=O)(=O)c1ccc(Cl)c(S(N)(=O)=O)c1,inactive
13,COc1ccc(CN(CCN(C)C)c2ncccn2)cc1,inactive
14,FC(F)(F)C(F)(F)C(F)(F)C(F)(F)C(F)(F)C(F)(F)C(F)(F)C(F)(F)Br,inactive
15,COc1ccc(C(=O)c2ccccc2O)c(O)c1,inactive
16,CCCN(CCC)S(=O)(=O)c1ccc(C(=O)O)cc1,inactive
17,O=[N+]([O-])c1cccc(S(=O)(=O)NCCNS(=O)(=O)c2cccc([N+](=O)[O-])c2)c1,inactive
18,CC(C)(C)NCC(O)COc1cccc2c1C[C@H](O)[C@H](O)C2 (some centres not stated),inactive
19,Nc1nc(-c2ccccc2)c(Br)c(=O)[nH]1,inactive

row,Compound,Potency
1,O=C(N/N=C/c1ccc([N+](=O)[O-])o1)c1ccc(O)cc1,inactive
2,COc1ccc(S(=O)(=O)N2c3ccc(Cl)cc3[C@@](O)(c3ccccc3Cl)[C@H]2C(=O)N2CCC[C@@H]2C(N)=O)cc1OC,inactive
3,CCCCCCCCCCCCCCC[C@H](O)[C@@H](N)CO,inactive
4,OC(C#CCN1CCCC1)(c1ccccc1)c1ccccc1,inactive
5,CCN(CC)CCNC(=O)c1cc(Br)c(N)cc1OC,inactive
6,C[C@@H](O)[C@H]1C(=O)N2C(C(=O)O)=C(S[C@@H]3CN[C@H](CNS(N)(=O)=O)C3)[C@H](C)[C@H]12,inactive
7,CN(CCCN1c2ccccc2CCc2ccccc21)CC(=O)c1ccc(Cl)cc1,inactive
8,COc1ccc(C(Cl)=C(c2ccc(OC)cc2)c2ccc(OC)cc2)cc1,inactive
9,Cc1cc(NS(=O)(=O)c2ccc(N)cc2)nc(C)n1,inactive
10,CC(C)Cn1cnc2c1c(=O)n(C)c(=O)n2C,inactive
11,N[C@H](C(=O)O)[C@@H](O)c1ccc(O)c(O)c1,inactive
12,CN1CCC(OC(c2ccccc2)c2ccccc2)CC1,inactive
13,CO[C@H]1C=CO[C@@]2(C)Oc3c(C)c(O)c4c(O)c(c(/C=N/N5CCN(C)CC5)c(O)c4c3C2=O)NC(=O)/C(C)=C\C=C[C@H](C)[C@H](O)[C@@H](C)[C@@H](O)[C@@H](C)[C@H](OC(C)=O)[C@@H]1C,inactive
14,Cc1ccc2c(Br)cc(Br)c(O)c2n1,inactive
15,CCC(C(=O)OCCOCCN(CC)CC)c1ccccc1 (configuration not stated),inactive
16,CN(C)CCOC(=O)C(c1ccccc1)C1(O)CCCC1 (configuration not stated),inactive
17,COc1cc(C(=O)N2CCCCCCC2)cc(OC)c1OC,inactive
18,CC(C)n1c(/C=C/[C@@H](O)C[C@@H](O)CC(=O)O)c(-c2ccc(F)cc2)c2ccccc21,inactive
